The supplement of paper PMC6555819

How the values were obtained:
Test in all cases: PBM binding z-score (relative to random genomic background probes); higher = stronger binding; sequences stand for … in GC…GCGATTGACAGCGTAGAATGAAGG
[1] = test system: FXR:RXRa (NR concentration 270 nM, RXRa partner concentration 90 nM)
Procedure, shortened: (§1)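 Regression normalization was applied to scanned fluorescence from custom Agilent 4×180K protein-binding microarrays. Before scanning, arrays were incubated 1 h with ligand-free nuclear receptor dimers, and binding was detected with antibodies against each partner (one per run). Binding z-scores use the random background probes as reference.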

[2] = test system: LXRa:RXRa (NR concentration 270 nM, RXRa partner concentration 90 nM)
Procedure, shortened: as §1

[3] = test system: LXRa homodimer (NR concentration 270 nM)
Procedure, shortened: as §1

[4] = test system: LXRb:RXRa (NR concentration 270 nM, RXRa partner concentration 90 nM)
Procedure, shortened: as §1

[5] = test system: LXRb homodimer (NR concentration 270 nM)
Procedure, shortened: as §1

[6] = test system: PPARa:RXRa (NR concentration 270 nM, RXRa partner concentration 90 nM)
Procedure, shortened: as §1

[7] = test system: PPARg:RXRa (NR concentration 180 nM, RXRa partner concentration 90 nM)
Procedure, shortened: as §1

[8] = test system: PPARg:RXRa 270nM:90nM, anti-RXR (NR concentration 270 nM, RXRa partner concentration 90 nM)
Procedure, shortened: as §1

[9] = test system: PPARg:RXRa 30nM:10nM, anti-RXR (NR concentration 30 nM, RXRa partner concentration 10 nM)
Procedure, shortened: as §1

[10] = test system: PPARg:RXRa 90nM:30nM, anti-RXR (NR concentration 90 nM, RXRa partner concentration 30 nM)
Procedure, shortened: as §1

[11] = test system: PPARg:RXRa DBDmut IVT, anti-RXR (DBD mutation: RXRa K156A/R161A, NR concentration 270 nM, RXRa partner concentration 90 nM)
Procedure, shortened: as §1

[12] = test system: PPARg:RXRa IVT, anti-PPARg (NR concentration 270 nM, RXRa partner concentration 90 nM)
Procedure, shortened: as §1

[13] = test system: PPARg DBDmut:RXRa IVT, anti-PPARg (DBD mutation: PPARg1 K132A/R137A, NR concentration 270 nM, RXRa partner concentration 90 nM)
Procedure, shortened: as §1

[14] = test system: PPARg DBDmut IVT, anti-PPARg (DBD mutation: PPARg1 K132A/R137A, NR concentration 270 nM)
Procedure, shortened: as §1

[15] = test system: PPARg homodimer (NR concentration 180 nM)
Procedure, shortened: as §1

[16] = test system: PXR:RXRa (NR concentration 270 nM, RXRa partner concentration 90 nM)
Procedure, shortened: as §1

[17] = test system: PXR homodimer (NR concentration 270 nM)
Procedure, shortened: as §1

[18] = test system: RARa:RXR (NR concentration 270 nM, RXRa partner concentration 90 nM)
Procedure, shortened: as §1

[19] = test system: RARa homodimer (NR concentration 270 nM)
Procedure, shortened: as §1

[20] = test system: RARb:RXRa (NR concentration 270 nM, RXRa partner concentration 90 nM)
Procedure, shortened: as §1

Sequence	PBM binding z-score [1]	PBM binding z-score [2]	PBM binding z-score [3]	PBM binding z-score [4]	PBM binding z-score [5]	PBM binding z-score [6]	PBM binding z-score [7]	PBM binding z-score [8]	PBM binding z-score [9]	PBM binding z-score [10]	PBM binding z-score [11]	PBM binding z-score [12]	PBM binding z-score [13]	PBM binding z-score [14]	PBM binding z-score [15]	PBM binding z-score [16]	PBM binding z-score [17]	PBM binding z-score [18]	PBM binding z-score [19]	PBM binding z-score [20]
TCTGCTAGGTCACTTGGTCAGCTAACGAGCTGCC	2.56	2.03	-0.292	1.38	0.874	2.97	2.53	3.31	1.62	2.28	4.06	4.55	2.55	1.22	0.811	0.889	-0.812	1.93	-0.792	3.81
GGAACGAGGGCCAGTTGATAGCAGAGTTTGATGG	-0.532	-0.8	-0.645	-1.21	-0.96	-0.53	0.258	-0.67	-0.491	-0.758	0.134	-0.54	-0.953	-0.88	-0.513	-0.515	-0.158	-0.522	-1.03	0.217
ATCTCTAGGTACCCAAGTTCAGTGAATGCCGAAC	0.332	1.7	3	0.887	1.08	0.625	0.408	0.456	0.321	0.493	0.72	1.02	0.772	0.793	0.883	1.76	1.62	0.698	0.262	1
ATCTCTAGGTAAAAGTTCAGTGGATCCCGAGGAT	1.06	1.66	1.37	1.03	1.11	4.09	7.94	7.5	7.58	8.5	2.25	3.58	1.28	1.66	1.32	2.05	1.71	1.76	1.18	2.41
TCATATAGGTAAACAGGTGAAACTCCGTAAGTTA	0.937	1.06	0.143	0.976	-0.264	2.64	2.96	3.47	4.07	3.7	5.13	4.56	1.07	1.38	1.21	0.711	0.237	1.28	0.733	0.76
ACTTTCGGGTCAACGAGGTTATAGCACGCGTATA	6.38	5.02	0.999	4.56	1.45	5.52	4.94	5.18	2.34	4.34	3.31	4.16	1.8	1.14	2.32	5.37	6.97	4.91	1.53	4.29
TCGAGTAGGTTAGGGGCATTCCGAATGGCGTCGA	0.369	0.403	-0.233	0.645	-0.872	1.25	0.541	2.27	1.24	1.64	2.28	1.28	-1.42	-0.881	0.639	0.385	-0.429	0.334	-0.756	1.06
CCTATTAGTTGACCATAAGGGCAGCCGAAGCTCG	0.542	-0.0359	0.036	0.218	0.392	0.0636	0.126	0.442	-0.292	-0.0917	0.366	0.178	-0.234	-0.298	1.6	0.00471	0.575	0.385	1.64	1.29
TCGAGTAGGTTAGTCGGAGCATTCAGCCAACATA	-0.453	-0.512	-0.667	-0.741	-1.46	0.0631	-0.127	0.379	0.624	0.538	2.04	1.68	-0.361	-0.571	0.0245	-0.452	-0.761	-0.167	-0.593	-0.208
TCATATAGGTAAAGGCGAAAGTCGAACGATATGA	0.173	0.402	-0.495	0.229	-0.044	1.3	1.1	2.52	3.75	3.23	3.49	2.3	1.22	0.996	0.221	-0.107	0.0413	0.124	0.504	0.399
TGAATGAGTTTATAAGATCAGGGAACGTTGCAAA	-0.262	-0.382	-0.288	-0.209	-0.337	0.00137	0.119	0.389	0.73	0.5	-0.937	-0.179	0.631	0.748	0.106	0.215	0.318	0.174	0.105	-0.00933
GCTAGAAGGCCATTTGGGTCACTCAATGACGGGC	0.421	0.146	-0.572	0.474	-0.706	1.49	0.807	0.44	-0.268	-0.245	1.13	1.97	-0.158	-0.532	0.149	1.19	1.2	1.08	-0.572	2.2
TGTCAAAGTACAAAGGTAACGTAAGTATCCACAC	0.237	0.465	-0.185	0.542	-0.294	1.67	3.64	4.32	1.97	3.96	-0.385	2.33	1.2	1.03	0.0149	0.587	-0.194	1.04	0.713	1.67
CCATACGGGTCACTCCAGGTTATAGCATCGGAGT	4.55	7.37	1.79	5.15	0.265	4.18	3.46	3.28	1.27	2.68	1.6	3.66	-0.54	0.0685	1.66	4.94	0.464	3.54	0.63	3.54
